# Shown is part of a subset that was picked to be rich in hits.
# FH mod: Identification of activators of human fumarate hydratase by quantitative high-throughput screening. Fumarate hydratase, mitochondrial (Homo sapiens), P07954. FH coupled MDH/diaphorase resazurin fluorescence, 15 min. Potency, µM (titrated, usually from 79.9 µM), most hits filed as inhibitors. 0.22% of 54,000 active. AID 1347055, 2019; also: the screen sought activators but most active calls are inhibition curves; nearly all actives have a fitted effect of over 45% in size
# TSG101-PTAP inh: blocks PTAP binding to human TSG101, validation; Potency, µM (highest dose often 115 µM), hits mostly inhibitors; Fluorescence polarization, FITC-PTAP peptide/Tsg101, 20 min; 44,000 tested, under 10 active; Q99816
#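 FITC-labeled PTAP peptide (50 nM final) binding to Tsg101 binding domain (10 uM final) read by fluorescence polarization after 20 min at r.t. in HEPES pH 7.5 buffer. Actives by CRC class, <25 µM.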
# NTMT1 inhibitor: blocks human N-terminal methyltransferase 1 activity; Q9BV86; NTMT1 MTase-Glo SAH luminescence, purified enzyme; Potency, µM (top dose mostly 114 µM), usual class: inhibitors; 2.5% of 59,000 active; AID 1645870; also: nearly all actives have a fitted effect of over 65% in size
# Target sequence (Q9BV86 whole entry, looked up): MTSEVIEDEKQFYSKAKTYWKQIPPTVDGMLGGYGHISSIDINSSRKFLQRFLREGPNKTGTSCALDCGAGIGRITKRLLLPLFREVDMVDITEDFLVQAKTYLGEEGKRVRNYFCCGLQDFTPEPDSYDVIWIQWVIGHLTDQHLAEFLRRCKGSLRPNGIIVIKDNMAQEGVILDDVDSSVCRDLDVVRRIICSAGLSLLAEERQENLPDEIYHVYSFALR
# GALK inhibitor: inhibits human galactokinase; 44,000 tested, under 10 active; Potency, µM (series often up to 57.5 µM), actives largely listed as inhibitors; recombinant GALK, Kinase-Glo ATP luminescence, 1 h; P51570
# Target sequence (P51570 whole entry, looked up): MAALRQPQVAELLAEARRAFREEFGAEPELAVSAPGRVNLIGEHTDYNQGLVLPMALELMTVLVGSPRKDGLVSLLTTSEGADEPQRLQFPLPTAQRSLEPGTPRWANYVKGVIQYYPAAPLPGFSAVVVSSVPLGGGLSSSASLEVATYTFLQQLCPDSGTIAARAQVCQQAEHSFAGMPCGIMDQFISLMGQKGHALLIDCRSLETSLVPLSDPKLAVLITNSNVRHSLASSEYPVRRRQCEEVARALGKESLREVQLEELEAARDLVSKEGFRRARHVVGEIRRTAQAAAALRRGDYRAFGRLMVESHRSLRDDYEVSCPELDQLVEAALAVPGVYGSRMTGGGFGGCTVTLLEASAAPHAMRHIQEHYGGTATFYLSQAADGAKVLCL
#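 5 nM GALK with 35 µM ATP and 100 µM galactose in HEPES pH 8.0, MgCl2, NaCl, DTT, BSA; 1 h RT reaction, remaining ATP detected by Kinase-Glo Plus luminescence after 10 min; qHTS concentration series.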
# B2AR arrestin ag: ADRB2 beta-arrestin recruitment; P07550; HTLA Tango cells, beta-arrestin recruitment, luciferase luminescence, 18 h; Potency, µM (series often up to 46.1 µM), actives largely listed as activators; 44,000 tested, under 10 active
#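 Tango cells expressing recombinant beta2-AR and beta-arrestin were treated with compounds (up to 46 microM titration) in DMEM with 1% FBS for 18 hr at 37 degrees C. Beta-arrestin recruitment drove tTA-dependent luciferase, read by luminescence; curves were fitted and classed.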
# Numbers stand for hits; 0 = inactive; ? = inconclusive; - = not tested or not shown; ! = not confirmed by another sample; [ ] = remark or other dose. Calls follow the shape of the dose curve; as a rule, active = well fitted curve in the direction sought with a large enough effect; inconclusive = small, poorly fitted or top-dose-only effect, or another doubt; inactive = no such curve, though single readings can be large; an effect the other way counts as inactive or inconclusive.
SMILES,FH mod,TSG101-PTAP inh,NTMT1 inhibitor,GALK inhibitor,B2AR arrestin ag
CC(CNC(=O)c1cnn(-c2ccc(F)cc2)c1-n1cccc1)c1ccccc1 (stereo not given),0,0,79.4µM,0,0
FC(F)(F)c1cccc(-c2ccc(CNc3nc(-c4ccccc4C(F)(F)F)nc4ccccc34)cc2)c1,-,-,0,-,-
O=C1Cc2cc(S(=O)(=O)N3CCN(c4ccc(CO)cc4)CC3)ccc2N1,-,-,50.1µM,-,-
Cc1ccc(S(=O)(=O)NCC(=O)Nc2nc(-c3ccccc3)cs2)cc1,-,-,0,-,-
CC(=O)Nc1sc2c(c1-c1ccc(C(F)(F)F)cc1)CCNC2,-,-,0,-,-
COc1ccc(Br)cc1S(=O)(=O)NC(=O)/C=C/c1ccccc1Cc1ccc2ccccc2c1,20µM,-,-,-,-
O=C(Cn1c(=O)n(Cc2ccc(F)cc2)c(=O)c2sc3ccccc3c21)NCc1ccccc1Cl,0,0,89.1µM,0,0
O=c1cc(-c2ccccc2)oc2cc(O)c(O)c(O)c12,?,-,28µM!,-,-
Cc1csc(CNc2ncnc3ccc(-c4ccc5c(ccn5C)c4)cc23)c1,-,-,0,-,-
Cc1ccc(N(CC2=NCCN2)c2cccc(O)c2)cc1,0,-,89µM!,-,-
CC(CCC1(O)OC2CC3C4CC=C5CC(O[C@@H]6O[C@H](CO)[C@@H](O[C@@H]7O[C@H](CO)[C@@H](O)[C@H](O)[C@H]7O)[C@H](O)[C@H]6O[C@@H]6O[C@@H](C)[C@H](O)[C@@H](O)[C@H]6O)CCC5(C)C4CCC3(C)C2C1C)CO[C@@H]1O[C@H](CO)[C@@H](O)[C@H](O)[C@H]1O (stereo not given in full),0,-,0[12.6 µM],-,-
Nc1ncnc2c1c(-c1cccc(OCc3ccccc3)c1)cn2C1CC(CN2CCCC2)C1 (stereo not given),0,-,12.6µM,-,-
Cc1ccc(-c2ccc(=O)n(CC(=O)NCCC3CC3)n2)cc1,-,-,0,-,-
CCOC(=O)c1c(NC(=O)c2ccccc2C)sc2c1CCCC2,0,0,89µM,0,0
Cc1ccc(-c2ccc(CCC(=O)O)n2-c2cccc(O)c2)cc1,0,0,79.4µM,0,0
CCOC(=O)c1ccc(NC(=O)c2c(NCc3cccc(OC)c3OC)sc3c2CCC3)cc1,0,0,56µM,0,0
CN(C)C(=O)COC(=O)Cc1ccc(OC(=O)c2ccc(N=C(N)N)cc2)cc1,0,-,?,-,-
CN(C)c1cccc(C(=O)Nc2ccc(-c3nc4ccccc4s3)cc2)c1,0,0,0,0,0
CN(C)c1ccc(C(=C2C=CC(=[N+](C)C)C=C2)c2ccc(N(C)C)cc2)cc1,0,-,20µM,-,-
O=Nc1ccc2oc(=O)ccc2c1,1µM,-,-,-,-
CC1=NN(c2ccc(C(=O)O)cc2)C(=O)/C1=C/c1ccc(-c2cc(C)c(C)cc2[N+](=O)[O-])o1,-,-,50.1µM,-,-
NC(=O)C[C@H](N)C(=O)Nc1ccc(Cl)cc1C(=O)c1ccc[nH]1,-,-,0,-,-
CCOc1ccccc1NC(=O)c1c(NCc2ccc(C)o2)sc2c1CCC(C)C2 (stereo not given),0,0,0,0,0
O=C(Cn1c(=O)n(Cc2ccccc2)c(=O)c2sc3ccccc3c21)NCc1ccccc1Cl,0,0,0,0,0
O=C1CCCC2=C1C(c1cccnc1Br)N=C(Nc1nc3ccccc3o1)N2 (stereo not given),-,-,0,-,-
SMILES,FH mod,TSG101-PTAP inh,NTMT1 inhibitor,GALK inhibitor,B2AR arrestin ag
COc1ccc(CNC(=O)Nc2ccc3c(c2)N(C)C(=O)c2ccccc2S3)cc1OC,?,0,0,0,0
COc1cccc(CNc2ccc(S(=O)(=O)Nc3ccc(C4CCNCC4)cc3)cc2)c1O,-,-,39.8µM,-,-
CCN(CC)C(C)CN1c2ccccc2Sc2ccccc21 (stereo not given),0,-,0,-,-
CC(C)(O)[C@H]1CC[C@@](C)([C@H]2[C@@H](O)C[C@@]3(C)[C@@H]4C[C@H](O[C@@H]5O[C@H](CO)[C@@H](O)[C@H](O)[C@H]5O)[C@H]5C(C)(C)[C@@H](O[C@@H]6OC[C@@H](O)[C@H](O)[C@H]6O)CC[C@@]56C[C@@]46CC[C@]23C)O1,-,-,0,-,-
O=[S+]([O-])(Nc1ccccc1)c1ccc(NCc2cccc(C(F)(F)F)c2F)cc1,-,-,0,-,-
COc1c(N2CC3CCCNC3C2)c(F)cc2c(=O)c(C(=O)O)cn(C3CC3)c12 (stereo not given),0,-,0,-,-
C=C1c2cccc(O)c2C(O)=C2C(=O)[C@@]3(O)C(O)=C(C(N)=O)C(=O)[C@@H](N(C)C)[C@@H]3[C@@H](O)[C@H]12,0,-,13µM,-,-
CC(=O)N1CCOc2cc(S(=O)(=O)NCc3ccc(F)cc3)c(C)cc21,0,0,0,0,0
O=c1[nH]sc2cc(Cl)ccc12,0,-,2.82µM,-,-
O=C(Nc1cnccc1Cl)N1CCN(Cc2ccc3c(c2)OC(F)(F)O3)CC1,-,-,0,-,-
Oc1ccc(Nc2ccccc2F)c2cccnc12,-,-,28µM,-,-
COc1cc(N2CCC(N3CCN(C)CC3)CC2)ccc1Nc1ncc(Cl)c(Nc2ccccc2S(=O)(=O)C(C)C)n1,?,-,25µM!,-,-
CCCCNC(=O)Nc1ccc2c(c1)N(C)C(=O)c1ccccc1S2,0,0,89µM,0,0
Fc1cc(Nc2nc(-c3ccncc3)nc3ccccc23)ccc1N1CCNCC1,-,-,10µM,-,-
Cc1cccc(NC(=O)c2c(NC(=O)c3ccccc3)sc3c2CCCC3)c1,0,0,45µM,0,0
N#Cc1c(-c2ccccc2C(F)(F)F)nc2ccccc2c1NCc1ccc(-c2cccnc2)cc1,-,-,0,-,-
CC#CC(=O)N1CC[C@@H](n2c(=O)n(-c3ccc(Oc4ccccc4)cc3)c3c(N)ncnc32)C1,-,-,71µM,-,-
CN1CCCN(C(=O)c2cccc(-c3ccc(/C=C4/C(=O)Nc5ccc(Cl)cc54)o3)c2)CC1,-,-,11µM,-,-
O=c1sn(-c2cccc3ccccc23)c(=O)n1Cc1ccccc1,0,-,12.6µM,-,-
O=c1[nH]nc(Sc2ncc([N+](=O)[O-])s2)n1-c1ccc2c(c1)OCCO2,0,-,4.29µM!,-,-
CN(C)c1ccc(/C=C(\C#N)c2nc3ccccc3c(=O)[nH]2)cc1,0,0,35µM,0,0
CCOc1ccccc1NC(=O)c1c(NCc2ccc(C)o2)sc2c1CCCCC2,0,0,25µM,0,0
COc1ccc2c(c1)c(=O)c(S(=O)(=O)c1ccc(C)cc1)cn2Cc1ccccc1C,0,0,0,0,0
CCn1c(=O)c(-c2ccc(Cl)cc2Cl)cc2cnc(Nc3ccc(N4CCNCC4)c(F)c3)nc21,0,-,50µM!,-,-
O=C1CCCC2=C1C(c1ccn[nH]1)N=C(Nc1nc3ccccc3o1)N2 (stereo not given),-,-,0,-,-
O=C(CCO[C@@H]1O[C@H](CO)[C@@H](O)[C@H](O)[C@H]1O)c1ccc(O)cc1,0,-,0,-,-
Cc1ccc(C(=O)CSc2nc(C)cc(C)c2C(=O)Nc2cccc(C)c2)cc1,0,0,50.1µM,0,0

# Screening data: PubChem BioAssay, National Center for Advancing Translational Sciences (NCATS)
